Measurements: PubChem BioAssay (NCATS)
Results filed as inconclusive are left out. Activity calls are given as the source filed them. Calls come from the whole dose curve; as a rule, active = well fitted inhibition curve with a large enough effect; inconclusive = small, poorly fitted or top-dose-only effect; inactive = flat fitted curve, though single readings scatter.

What was measured:
CRL-7250 = normal cell line; experiment: Cytotoxic Profiling of Annotated Libraries Using Quantitative High-Throughput Screening (AID 1296008); settings: Five cell lines viability, CellTiter-Glo ATP luminescence, 48-72 h; max response: hits give low values; note: potency is the fitted concentration of half-maximal effect; for max response: % is set by controls: 0 for no effect and ±100 for the full control effect
Method in brief: (§1)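 Cells exposed to compounds for 48 or 72 hr at 37 degrees Celsius. Viability read as ATP-coupled luminescence with CellTiter-Glo after 10 min at room temperature.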

HEK293 = experiment: as above; settings: Five cell lines viability, CellTiter-Glo ATP luminescence, 48-72 h; max response: hits give low values
Method in brief: as §1

HaCat [1] = experiment: as above; settings: Five cell lines viability, CellTiter-Glo ATP luminescence, 48-72 h; max response: hits give low values
Method in brief: as §1

NIH3T3 = experiment: as above; settings: Five cell lines viability, CellTiter-Glo ATP luminescence, 48-72 h; max response: hits give low values
Method in brief: as §1

HACAT [2] = experiment: qHTS assay to identify novel small-molecules to repurpose for Merkel cell carcinoma treatment (AID 1296009); settings: MCC and control cell lines, CellTiter-Glo viability, 72 h; at 44.8 µM (top of the series) unless noted
Method in brief: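 Cells were treated for 72 hr at 37 degree celsius with compounds in 8- or 11-point dose response. Viability was read by CellTiter-Glo luminescence, normalized to no-cell (cytotoxicity) and DMSO controls.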
Note: nearly all actives have a fitted effect of over 60% in size.

Cc1nc2ccc(CN(C)c3ccc(C(=O)NC(CCC(=O)O)C(=O)O)s3)cc2c(=O)[nH]1 (configuration not stated)
active: Potency (HEK293) 41.1 nM | Potency (HaCat [1]) 10.3 nM | Potency (NIH3T3) 65.1 nM
inactive: outcome (CRL-7250)

CCC(CC)C(=O)OC12C(OC(=O)C(C)C)C(C)C3(O)C(C=C(CO)CC4(O)C(=O)C(C)=CC43)C1C2(C)C (configuration not stated)
inactive: max response (CRL-7250) 0.624% | max response (HEK293) -5.82% | outcome (HaCat [1]) | outcome (NIH3T3) | outcome (HACAT [2]) inactive [at 17.4 µM]

CC[C@H]1CN(c2nc(N)c(C(N)=O)nc2Cl)CCN1C1CCN(Cc2ccc(Cl)cc2)CC1
inactive: max response (CRL-7250) 4.79% | max response (HEK293) -6.38% | outcome (HaCat [1]) | max response (NIH3T3) 0.303% | outcome (HACAT [2])

FC(F)(F)c1ccc(/C=C/c2nc(COc3ccc(CCCCn4ccnn4)cc3)co2)cc1
active: Potency (CRL-7250) 65.1 nM | Potency (HEK293) 29.1 nM
inactive: max response (HaCat [1]) -23.7% | max response (NIH3T3) -18.7%

CCCCCCOC(=O)/N=C(\N)c1ccc(NCc2nc3cc(C(=O)N(CCC(=O)OCC)c4ccccn4)ccc3n2C)cc1
inactive: max response (CRL-7250) -1.92% | max response (HaCat [1]) -18.9% | max response (NIH3T3) -4.93%
active: Potency (HEK293) 18400 nM

CC(=O)O[C@@H]1C[C@@]23C[C@@]24CC[C@H](O[C@@H]2OC[C@H](O)[C@H](O)[C@H]2O)C(C)(C)[C@@H]4CC[C@H]3[C@]2(C)[C@@H](O)C34O[C@H](C[C@@H](C)[C@@H]3[C@@]12C)[C@@H](C(C)(C)O)O4
inactive: max response (CRL-7250) 4.08% | max response (HEK293) -6.78% | outcome (HaCat [1]) | max response (NIH3T3) 2.71% | outcome (HACAT [2])

COc1ccc(N(C(=O)Nc2c(C)cccc2C)c2cc(Nc3ccc(N4CCN(C)CC4)cc3)ncn2)c(OC)c1
active: Potency (CRL-7250) 2910 nM | Potency (HEK293) 14600 nM | Potency (HaCat [1]) 7310 nM | Potency (NIH3T3) 2060 nM

Nc1nc(O)c(C2=C3C(=Nc4ccccc43)C(=O)NCC2)[nH]1
inactive: max response (CRL-7250) -2.87% | max response (HEK293) -2.48% | max response (HaCat [1]) -1.91% | max response (NIH3T3) 2.47%

O=C(Nc1ccc(Cl)cc1)C1CCCN(C(=O)c2cccc(-c3ccco3)c2)C1 (configuration not stated)
inactive: max response (HaCat [1]) -30% | max response (NIH3T3) -26.4%
active: Potency (CRL-7250) 13000 nM | Potency (HEK293) 18400 nM

CC(C)C[C@@H]1NC(=O)[C@@H]2C[C@@]34C[C@@H]5[C@@]6(C)CCCC(C)(C)C6CC[C@@]5(C)N(c5ccccc53)[C@H]4N2C1=O (some centres not stated)
inactive: outcome (HaCat [1]) | max response (NIH3T3) -3.44% | outcome (HACAT [2]) inactive [at 17.4 µM]
active: Potency (CRL-7250) 502 nM | Potency (HEK293) 796 nM

Cc1sc2c(c1C)C(c1ccc(Cl)cc1)=N[C@H](CC(=O)NCCCCNC(=O)COc1cccc3c1C(=O)N([C@H]1CCC(=O)NC1=O)C3=O)c1nnc(C)n1-2
active: Potency (CRL-7250) 1840 nM | Potency (HEK293) 2590 nM
inactive: max response (HaCat [1]) -67.4% | max response (NIH3T3) -0.715%

CN[C@@H]1[C@H](O[C@H]2[C@H](O[C@@H]3[C@@H](O)[C@H](O)[C@@H](N=C(N)N)[C@H](O)[C@H]3N=C(N)N)O[C@@H](C)[C@]2(O)CO)O[C@@H](CO)[C@H](O)[C@H]1O
inactive: max response (CRL-7250) 1.43% | max response (HEK293) -16.2% | max response (HaCat [1]) -0.834% | max response (NIH3T3) 3.49%

COc1cc(N2CCC(N)CC2)ccc1Nc1ncc(Cl)c(-c2c[nH]c3ccccc23)n1
active: Potency (CRL-7250) 6510 nM | Potency (HEK293) 4610 nM | Potency (HaCat [1]) 5170 nM | Potency (NIH3T3) 2310 nM

COc1cc(O)c2c(c1)C1OC1C[C@H](O)[C@H](O)C(=O)/C=C\C[C@H](C)OC2=O (some centres not stated)
active: Potency (CRL-7250) 20600 nM | Potency (HEK293) 3660 nM | Potency (HaCat [1]) 8200 nM | Potency (NIH3T3) 2060 nM

C1=C/COCc2cc(ccc2OCCN2CCCC2)Nc2nccc(n2)-c2cccc(c2)COC/1
active: Potency (CRL-7250) 6510 nM | Potency (HEK293) 2060 nM | Potency (HaCat [1]) 5800 nM | Potency (NIH3T3) 4110 nM

CC(=O)OC(C)(C)/C=C/C(=O)C(C)(O)C1C(O)CC2(C)C3CC=C(C(C)(C)C(=O)O)C(CC(=O)O)C3(C)C(=O)CC12C (configuration not stated)
inactive: max response (CRL-7250) 2% | max response (HEK293) -1.12% | outcome (HaCat [1]) | outcome (NIH3T3) | outcome (HACAT [2]) inactive [at 17.4 µM]

CCNC(=O)c1noc(-c2cc(Cl)c(O)cc2O)c1-c1ccc(OC)cc1
active: Potency (CRL-7250) 461 nM | Potency (HEK293) 206 nM | Potency (HaCat [1]) 259 nM | Potency (NIH3T3) 920 nM

COc1cc(Br)c(S(=O)(=O)Nc2ccc(Cl)c(O[C@@H]3CCN(C)C3)c2)cc1OC
inactive: outcome (CRL-7250) | outcome (HaCat [1]) | max response (NIH3T3) -15.8% | outcome (HACAT [2])
active: Potency (HEK293) 7310 nM

COC(=O)C1=CO[C@@H](O[C@@H]2O[C@H](CO)[C@@H](O)[C@H](O)[C@H]2O)[C@H]2[C@@H]1C=C[C@]21C=C([C@H](C)OC(=O)/C=C/c2ccc(O)cc2)C(=O)O1
active: Potency (CRL-7250) 1220 nM | Potency (HEK293) 1720 nM | Potency (HaCat [1]) 3850 nM | Potency (NIH3T3) 3060 nM

Cc1ccc(NC(=O)c2ccc(CN3CCNCC3)cc2)cc1Nc1nccc(-c2cccnc2)n1
inactive: max response (CRL-7250) -21.4% | outcome (HaCat [1]) | outcome (NIH3T3) | outcome (HACAT [2])
active: Potency (HEK293) 10300 nM
